Data: PubChem BioAssay AID1159580 (chemical genetic matrix, 2015)
The whole screen tested about 5,500 compounds, of which about 2,000 (36%) were called active. About 18% were inconclusive and are not listed. Rule as the data show it: active = normalized growth mostly below about 0.91 (no sharp cut-off); inconclusive = no clear call, values can overlap the other calls; inactive = mostly above about 0.92. The list shows a part of the results.

Assay: chemical genetic growth profiling, strain panel (AID 1159580);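 also: tested at 20 µM; growth read once vehicle control cultures reached saturation at 30 °C; 1 = growth at the plate median or of vehicle wells; lower values mean less growth of the strain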
Details: S. cerevisiae deletion strains, growth OD
[1] = locus YAL013W, strain DEP1, hits give low values
[2] = locus YBR229C, strain ROT2, hits give low values
[3] = locus YDL101C, strain DUN1, hits give low values
[4] = locus YDR150W, strain NUM1, hits give low values
[5] = locus YEL061C, strain CIN8, hits give low values
[6] = locus YGR078C, strain PAC10, hits give low values
[7] = locus YHR030C, strain SLT2, hits give low values
[8] = locus YHR087W, strain rtc3, hits give low values
[9] = locus YJR043C, strain POL32, hits give low values
[10] = locus YJR075W, strain HOC1, hits give low values
[11] = locus YLR039C, strain RIC1, hits give low values
[12] = locus YLR058C, strain SHM2 (second series), hits give low values
[13] = locus YLR085C, strain ARP6, hits give low values
[14] = locus YLR262C, strain YPT6, hits give low values
[15] = locus YML094W, strain GIM5, hits give low values
[16] = locus YMR219W, strain ESC1, hits give low values
[17] = locus YMR263W, strain SAP30, hits give low values
[18] = locus YNL153C, strain GIM3, hits give low values
[19] = locus YNL298W, strain CLA4 (second series), hits give low values
[20] = locus YNL322C, strain KRE1, hits give low values
[21] = locus YNR030W, strain Alg12, hits give low values
[22] = locus YPL055C, strain LGE1, hits give low values
[23] = locus YPL241C, strain CIN2, hits give low values
[24] = locus YPR135W, strain CTF4, hits give low values
[25] = locus YAR019C, strain CDC15, hits give low values
[26] = locus YBL105C, strain PKC1, hits give low values
[27] = locus YBR135W, strain CKS1, hits give low values
[28] = locus YBR136W, strain MEC1, hits give low values
[29] = locus YBR160W, strain CDC28, hits give low values
[30] = locus YDL017W, strain CDC7, hits give low values
[31] = locus YDL028C, strain MPS1, hits give low values
[32] = locus YDL108W, strain KIN28, hits give low values
[33] = locus YDL132W, strain cdc53, hits give low values
[34] = locus YDL214C, strain PRR2, hits give low values
[35] = locus YDR052C, strain DBF4, hits give low values
[36] = locus YDR054C, strain cdc34, hits give low values
[37] = locus YDR226W, strain ADK1, hits give low values
[38] = locus YDR477W, strain SNF1, hits give low values
[39] = locus YER123W, strain YCK3, hits give low values
[40] = locus YER133W, strain GLC7, hits give low values
[41] = locus YFL009W, strain cdc4, hits give low values
[42] = locus YFL029C, strain CAK1, hits give low values
[43] = locus YFR003C, strain YPI1, hits give low values
[44] = locus YFR019W, strain FAB1, hits give low values
[45] = locus YFR028C, strain CDC14, hits give low values
[46] = locus YGR040W, strain KSS1, hits give low values
[47] = locus YGR052W, strain FMP48, hits give low values
[48] = locus YGR092W, strain DBF2, hits give low values
[49] = locus YHR079C, strain IRE1, hits give low values
[50] = locus YHR082C, strain KSP1, hits give low values
[51] = locus YHR205W, strain SCH9, hits give low values
[52] = locus YIL147C, strain SLN1, hits give low values
[53] = locus YJL095W, strain BCK1, hits give low values
[54] = locus YJL128C, strain PBS2, hits give low values
[55] = locus YJL157C, strain FAR1, hits give low values
[56] = locus YJR016C, strain ILV3, hits give low values
[57] = locus YJR066W, strain TOR1 (second series), hits give low values
[58] = locus YJR066W, strain TOR1, hits give low values
[59] = locus YKL048C, strain ELM1, hits give low values
[60] = locus YKL067W, strain YNK1, hits give low values
[61] = locus YKL101W, strain HSL1, hits give low values
[62] = locus YKL193C, strain SDS22, hits give low values
[63] = locus YKL203C, strain TOR2, hits give low values
[64] = locus YLR133W, strain CKI1, hits give low values
[65] = locus YLR403W, strain SFP1, hits give low values
[66] = locus YML070W, strain DAK1, hits give low values
[67] = locus YMR001C, strain CDC5, hits give low values
[68] = locus YMR205C, strain PFK2 (second series), hits give low values
[69] = locus YMR277W, strain FCP1, hits give low values
[70] = locus YNL006W, strain LST8, hits give low values
[71] = locus YNL020C, strain ARK1, hits give low values
[72] = locus YNL161W, strain CBK1, hits give low values
[73] = locus YNL183C, strain NPR1, hits give low values
[74] = locus YNL207W, strain RIO2, hits give low values
[75] = locus YNL222W, strain SSU72, hits give low values
[76] = locus YNL307C, strain MCK1 (second series), hits give low values
[77] = locus YOL078W, strain AVO1, hits give low values
[78] = locus YOL136C, strain PFK27, hits give low values
[79] = locus YOR061W, strain CKA2, hits give low values
[80] = locus YOR119C, strain RIO1, hits give low values
[81] = locus YOR231W, strain MKK1, hits give low values
[82] = locus YOR329C, strain SCD5, hits give low values
[83] = locus YPL031C, strain PHO85, hits give low values
[84] = locus YPL153C, strain RAD53, hits give low values
[85] = locus YPL204W, strain HRR25, hits give low values
[86] = locus YPL209C, strain IPL1, hits give low values
[87] = locus YPL256C, strain CLN2, hits give low values
[88] = locus YPR025C, strain CCL1, hits give low values
[89] = locus YPR106W, strain ISR1, hits give low values
[90] = locus YPR111W, strain DBF20, hits give low values
[91] = strain NNK1, hits give low values
[92] = strain TSCII, hits give low values

Measured: normalized growth

FC(F)(F)c1cnc(N2CCN(C(=S)Nc3ccccc3)CC2)c(Cl)c1
inactive: [1] 0.989 | [2] 1.01 | locus YCL061C, strain MRC1, hits give low values 1 | [3] 0.999 | locus YDL134C, strain PPH21, hits give low values 1.01 | [4] 0.963 | [5] 0.985 | [6] 0.993 | [7] 1.05 | [8] 1.03 | [9] 0.986 | [10] 1.02 | locus YKL190W, strain CNB1, hits give low values 1.01 | [11] 0.984 | [12] 1.02 | [13] 1.03 | [14] 1.02 | [15] 0.952 | [16] 1.02 | [17] 0.982 | locus YMR307W, strain GAS1, hits give low values 1 | locus YNL128W, strain TEP1, hits give low values 1.01 | [18] 0.972 | [19] 0.976 | [20] 1.01 | [21] 1 | locus YOL006C, strain TOP1, hits give low values 0.894 | [22] 0.938 | [23] 0.955 | [24] 0.981

CC(C)c1ccccc1NC(=S)N1CCN(c2ncc(C(F)(F)F)cc2Cl)CC1
active: [11] 0.761 | [14] 0.736
inactive: [1] 1.02 | [2] 0.995 | [3] 0.985 | [4] 1.02 | [5] 1.01 | [6] 1.01 | locus YGR229C, strain SMI1, hits give low values 0.963 | [7] 0.976 | [8] 1.02 | [9] 0.995 | [10] 0.972 | [12] 0.977 | [13] 1.1 | [15] 1.04 | [16] 0.992 | [17] 0.991 | [18] 1.02 | [19] 0.984 | [20] 0.998 | [21] 1.02 | [22] 1.13 | [23] 1.07 | [24] 1.17

O=C(NCCNc1ncc(C(F)(F)F)cc1Cl)C(F)(F)Sc1ccccc1
inactive: [25] 0.985 | [26] 0.983 | [27] 0.971 | [28] 0.973 | [29] 0.984 | [30] 0.977 | [31] 0.97 | [3] 0.976 | [32] 0.957 | [33] 0.988 | [34] 0.898 | [35] 0.986 | [36] 0.978 | [37] 0.982 | [38] 0.919 | [39] 0.828 | [40] 0.924 | [41] 0.982 | [42] 0.988 | [43] 0.972 | [44] 0.885 | [45] 0.989 | [46] 0.916 | [47] 0.978 | [48] 0.909 | [7] 0.99 | [49] 0.994 | [50] 1 | [51] 0.912 | [52] 0.974 | [53] 0.98 | [54] 0.914 | [55] 0.887 | [56] 0.974 | [57] 0.899 | [58] 0.989 | [59] 0.939 | [60] 0.91 | [61] 0.908 | [62] 0.984 | [63] 0.991 | locus YLR113W, strain HOG1, hits give low values 0.883 | [64] 0.916 | [65] 0.922 | [66] 0.876 | [67] 0.978 | [68] 0.907 | [69] 0.983 | [70] 0.978 | [71] 0.894 | [72] 0.985 | [73] 0.961 | [74] 0.983 | [75] 0.979 | [76] 0.905 | [77] 0.98 | [78] 0.893 | [79] 0.868 | [80] 0.966 | [81] 0.939 | [82] 0.987 | [83] 0.912 | [84] 0.907 | [85] 0.936 | [86] 0.975 | [87] 1 | [88] 0.98 | [89] 0.984 | [90] 0.968 | [91] 0.982 | [92] 0.982

O=C(NCCNc1ncc(Cl)cc1C(F)(F)F)C(F)(F)Sc1ccccc1
inactive: [25] 0.982 | [26] 0.978 | [27] 0.975 | [28] 0.984 | [29] 0.979 | [30] 0.977 | [31] 0.992 | [3] 0.982 | [32] 0.981 | [33] 0.977 | [34] 0.987 | [35] 0.982 | [36] 0.991 | [37] 0.982 | [38] 0.996 | [39] 1.01 | [40] 1 | [41] 0.979 | [42] 0.984 | [43] 0.985 | [44] 0.996 | [45] 0.982 | [46] 0.991 | [47] 1.14 | [48] 0.994 | [49] 1.17 | [50] 1.19 | [51] 0.975 | [52] 0.986 | [53] 1.16 | [54] 0.934 | [55] 0.985 | [56] 0.989 | [57] 1.01 | [58] 1.19 | [59] 0.973 | [60] 0.991 | [61] 0.984 | [62] 0.973 | [63] 1.08 | [64] 0.979 | [65] 0.998 | [66] 0.986 | [67] 0.969 | [68] 0.984 | [69] 0.975 | [70] 0.983 | [71] 0.978 | [72] 0.984 | [73] 1.13 | [74] 0.989 | [75] 0.976 | [76] 0.972 | [77] 0.981 | [78] 1 | [79] 0.992 | [80] 1.02 | [81] 1.12 | [82] 0.985 | [83] 0.99 | [84] 1.01 | [85] 0.995 | [86] 0.983 | [88] 0.984 | [89] 0.982 | [90] 0.979 | [91] 0.993 | [92] 0.978
active: [7] 1.2 [resistant] | [87] 1.25 [resistant]
